Measurements: the supplement of paper PMC8728848
The sample as a whole holds a higher share of the strongest signals than the screen did.

What was measured:
Assay in all cases: glycan array binding signal (z-score within array); higher = stronger binding
Gal6S(b1-4)GlcNAc6S = details: glycan notation: IUPAC condensed, linker removed
In short: (§1)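 The binding signal is a Z-score computed within each array. Data were drawn from 3228 arrays in the Consortium for Functional Glycomics database, restricted to those with a known protein sequence. Scores were averaged over arrays of the same protein sequence at different concentrations or buffers, and over linkers, and negative values can be taken as non-binding.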

GalNAc(b1-4)GlcNAc6S = details: glycan notation: IUPAC condensed, linker removed; mutation: H59Q
In short: as §1

GlcA(b1-6)Gal = details: glycan notation: IUPAC condensed, linker removed; mutation: H59Q
In short: as §1

[1] = molecular target: GlcA3S(b1-3)Gal(b1-4)GlcNAc(b1-2)Man; details: glycan notation: IUPAC condensed, linker removed; mutation: H59Q
In short: as §1

[2] = molecular target: GlcA3S(b1-3)Gal(b1-4)GlcNAc(b1-3)Gal(b1-4)Glc; details: glycan notation: IUPAC condensed, linker removed; mutation: H59Q
In short: as §1

[3] = molecular target: GlcNAc(a1-4)Gal(b1-4)GlcNAc(b1-3)Gal(b1-4)Glc; details: glycan notation: IUPAC condensed, linker removed; mutation: H59Q
In short: as §1

[4] = molecular target: GlcNAc(b1-2)Man(a1-3)[GlcNAc(b1-2)Man(a1-6)]Man(b1-4)GlcNAc(b1-4)[Fuc(a1-6)]GlcNAc; details: glycan notation: IUPAC condensed, linker removed; mutation: H59Q
In short: as §1

[5] = molecular target: GlcNAc(b1-2)[GlcNAc(b1-4)]Man(a1-3)[GlcNAc(b1-4)][GlcNAc(b1-2)Man(a1-6)]Man(b1-4)GlcNAc(b1-4)GlcNAc; details: glycan notation: IUPAC condensed, linker removed; mutation: H59Q
In short: as §1

[6] = molecular target: Man(a1-2)Man(a1-3)[Man(a1-6)]Man(a1-6)[Man(a1-2)Man(a1-3)]Man(b1-4)GlcNAc(b1-4)GlcNAc; details: glycan notation: IUPAC condensed, linker removed; mutation: H59Q
In short: as §1

[7] = molecular target: Man(a1-3)[Man(a1-6)]Man(b1-4)GlcNAc(b1-4)GlcNAc; details: glycan notation: IUPAC condensed, linker removed; mutation: H59Q
In short: as §1

[8] = molecular target: Neu5Ac(a2-3)Gal(b1-3)GalNAc6S; details: glycan notation: IUPAC condensed, linker removed; mutation: H59Q
In short: as §1

[9] = molecular target: Neu5Ac(a2-3)Gal(b1-3)GlcNAc(b1-2)Man(a1-3)[GlcNAc(b1-4)][Neu5Ac(a2-3)Gal(b1-3)GlcNAc(b1-2)Man(a1-6)]Man(b1-4)GlcNAc(b1-4)GlcNAc; details: glycan notation: IUPAC condensed, linker removed; mutation: H59Q
In short: as §1

[10] = molecular target: Neu5Ac(a2-3)Gal(b1-4)GlcNAc(b1-2)Man; details: glycan notation: IUPAC condensed, linker removed; mutation: H59Q
In short: as §1

[11] = molecular target: Neu5Ac(a2-3)Gal(b1-4)GlcNAc(b1-2)[Neu5Ac(a2-3)Gal(b1-4)GlcNAc(b1-4)]Man(a1-3)[GlcNAc(b1-4)][Neu5Ac(a2-3)Gal(b1-4)GlcNAc(b1-4)Man(a1-6)]Man(b1-4)GlcNAc(b1-4)GlcNAc; details: glycan notation: IUPAC condensed, linker removed; mutation: H59Q
In short: as §1

[12] = molecular target: Neu5Ac(a2-3)Gal(b1-4)GlcNAc(b1-3)GalNAc; details: glycan notation: IUPAC condensed, linker removed; mutation: H59Q
In short: as §1

[13] = molecular target: Neu5Ac(a2-3)Gal(b1-4)[Fuc(a1-3)]GlcNAc(b1-3)GalNAc; details: glycan notation: IUPAC condensed, linker removed
In short: as §1

[14] = molecular target: Neu5Ac(a2-3)[GalNAc(b1-4)]Gal(b1-4)GlcNAc(b1-3)GalNAc; details: glycan notation: IUPAC condensed, linker removed; mutation: H59Q
In short: as §1

[15] = molecular target: Neu5Ac(a2-6)Gal(b1-4)GlcNAc(b1-2)Man(a1-3)[Man(a1-6)]Man(b1-4)GlcNAc(b1-4)GlcNAc; details: glycan notation: IUPAC condensed, linker removed; mutation: H59Q
In short: as §1

[16] = molecular target: Neu5Ac(a2-6)GalNAc(b1-4)GlcNAc; details: glycan notation: IUPAC condensed, linker removed; mutation: H59Q
In short: as §1

[17] = molecular target: Neu5Ac(a2-8)Neu5Ac(a2-3)Gal(b1-3)GalNAc(b1-4)[Neu5Ac(a2-8)Neu5Ac(a2-3)]Gal(b1-4)Glc; details: glycan notation: IUPAC condensed, linker removed; mutation: H59Q
In short: as §1

Neu5Gc(a2-6)GalNAc = details: glycan notation: IUPAC condensed, linker removed; mutation: H59Q
In short: as §1

[18] = molecular target: Neu5Gc(a2-8)Neu5Gc(a2-6)Gal(b1-4)GlcNAc; details: glycan notation: IUPAC condensed, linker removed; mutation: H59Q
In short: as §1

[19] = molecular target: Neu5Gc(b2-6)Gal(b1-4)GlcNAc; details: glycan notation: IUPAC condensed, linker removed; mutation: H59Q
In short: as §1

[20] = molecular target: Fuc(a1-2)Gal(b1-3)[Fuc(a1-4)]GlcNAc(b1-2)Man(a1-3)[Fuc(a1-2)Gal(b1-3)[Fuc(a1-4)]GlcNAc(b1-2)Man(a1-6)]Man(b1-4)GlcNAc(b1-4)GlcNAc; details: glycan notation: IUPAC condensed, linker removed
In short: as §1

[21] = molecular target: Fuc(a1-2)[Gal(a1-3)]Gal(b1-4)GlcNAc; details: glycan notation: IUPAC condensed, linker removed
In short: as §1

[22] = molecular target: Fuc(a1-2)[GalNAc(a1-3)]Gal(b1-3)GalNAc(a1-3)[Fuc(a1-2)]Gal(b1-4)GlcNAc; details: glycan notation: IUPAC condensed, linker removed
In short: as §1

[23] = molecular target: Fuc(a1-3)[Gal(b1-4)]GlcNAc(b1-6)[Gal(b1-3)GlcNAc(b1-3)]Gal(b1-4)Glc; details: glycan notation: IUPAC condensed, linker removed
In short: as §1

[24] = molecular target: Fuc(a1-3)[Gal(b1-4)]GlcNAc6S; details: glycan notation: IUPAC condensed, linker removed
In short: as §1

[25] = molecular target: Fuc(a1-3)[Gal3S(b1-4)]GlcNAc; details: glycan notation: IUPAC condensed, linker removed
In short: as §1

[26] = molecular target: Gal(a1-3)Gal(b1-4)[Fuc(a1-3)]GlcNAc(b1-2)Man(a1-3)[Gal(a1-3)Gal(b1-4)[Fuc(a1-3)]GlcNAc(b1-2)Man(a1-6)]Man(b1-4)GlcNAc(b1-4)GlcNAc; details: glycan notation: IUPAC condensed, linker removed
In short: as §1

[27] = molecular target: Gal(b1-3)GalNAc(b1-4)Gal(b1-4)Glc; details: glycan notation: IUPAC condensed, linker removed
In short: as §1

[28] = molecular target: Gal(b1-4)GlcNAc(b1-3)Gal(b1-4)Glc; details: glycan notation: IUPAC condensed, linker removed
In short: as §1

[29] = molecular target: Gal3S(b1-4)[Fuc(a1-3)]Glc6S; details: glycan notation: IUPAC condensed, linker removed
In short: as §1

Gal3S4S(b1-4)GlcNAc = details: glycan notation: IUPAC condensed, linker removed
In short: as §1

Gal3S6S(b1-4)GlcNAc6S = details: glycan notation: IUPAC condensed, linker removed
In short: as §1

Gal4S6S(b1-4)GlcNAc = details: glycan notation: IUPAC condensed, linker removed
In short: as §1

Gal6S(b1-4)Glc6S = details: glycan notation: IUPAC condensed, linker removed
In short: as §1

Gal6S(b1-4)GlcNAc = details: glycan notation: IUPAC condensed, linker removed
In short: as §1

GalNAc(b1-3)GalNAc = details: glycan notation: IUPAC condensed, linker removed
In short: as §1

[30] = molecular target: GlcNAc(a1-4)Gal(b1-4)GlcNAc(b1-3)Gal(b1-4)[Fuc(a1-3)]GlcNAc(b1-3)Gal(b1-4)[Fuc(a1-3)]GlcNAc; details: glycan notation: IUPAC condensed, linker removed
In short: as §1

[31] = molecular target: GlcNAc(a1-6)Gal(b1-4)GlcNAc; details: glycan notation: IUPAC condensed, linker removed
In short: as §1

GlcNAc(b1-3)Gal(b1-4)Glc = details: glycan notation: IUPAC condensed, linker removed
In short: as §1

[32] = molecular target: GlcNAc(b1-4)[GlcNAc(b1-6)]GalNAc; details: glycan notation: IUPAC condensed, linker removed
In short: as §1

[33] = molecular target: Man(a1-3)[Man(a1-6)]Man(a1-6)[Man(a1-3)]Man; details: glycan notation: IUPAC condensed, linker removed
In short: as §1

[34] = molecular target: Neu5Ac(a2-3)[GalNAc(b1-4)]Gal(b1-4)Glc; details: glycan notation: IUPAC condensed, linker removed
In short: as §1

[35] = molecular target: Neu5Ac(a2-6)Gal(b1-4)GlcNAc; details: glycan notation: IUPAC condensed, linker removed
In short: as §1

[36] = molecular target: Neu5Ac(a2-6)Gal(b1-4)GlcNAc(b1-2)Man(a1-6)Man(b1-4)GlcNAc(b1-4)GlcNAc; details: glycan notation: IUPAC condensed, linker removed
In short: as §1

B1: rAAL-H59Q (Agrocybe aegerita), Q6WY08 (protein)
chain: MQGVNIYNISAGTSVDLAAPVTTGDIVTFFSSALNLNAGAGNPNNTTLNLFAENGAYLLQIAFRLQENVIIFNSRQPDGPWLVEQRVSDVANQFAGIDGKAMVTVFDHGDKYQVVINEKTVIQYTKQISGLTLSLSYNATEETSIFSTVVEAVTYTGLALEHHHHHH
glycan array binding signal (z-score) (Gal6S(b1-4)GlcNAc6S; mutation: H59Q): -0.14
glycan array binding signal (z-score) (GalNAc(b1-4)GlcNAc6S): -0.023
glycan array binding signal (z-score) (GlcA(b1-6)Gal): -0.064
glycan array binding signal (z-score) [1]: 19.6
glycan array binding signal (z-score) [2]: 12.1
glycan array binding signal (z-score) [3]: -0.059
glycan array binding signal (z-score) [4]: -0.07
glycan array binding signal (z-score) [5]: -0.055
glycan array binding signal (z-score) [6]: -0.093
glycan array binding signal (z-score) [7]: -0.085
glycan array binding signal (z-score) [8]: -0.117
glycan array binding signal (z-score) [9]: -0.066
glycan array binding signal (z-score) [10]: -0.03
glycan array binding signal (z-score) [11]: -0.016
glycan array binding signal (z-score) [12]: -0.092
glycan array binding signal (z-score) ([13]; mutation: H59Q): 0.246
glycan array binding signal (z-score) [14]: -0.084
glycan array binding signal (z-score) [15]: 0.009
glycan array binding signal (z-score) [16]: -0.112
glycan array binding signal (z-score) [17]: -0.103
glycan array binding signal (z-score) (Neu5Gc(a2-6)GalNAc): -0.145
glycan array binding signal (z-score) [18]: -0.072
glycan array binding signal (z-score) [19]: -0.027

B2: Pp2-A2 (Arabidopsis thaliana), Q07098 (protein)
chain: MPSNGDLDRQIEQLMECKPLSEADVRTLCDQARAILVEEYNVQPVKCPVTVCGDIHGQFYDLIELFRIGGNAPDTNYLFMGDYVDRGYYSVETVSLLVALKVRYRDRLTILRGNHESRQITQVYGFYDECLRKYGNANVWKYFTDLFDYLPLTALIESQVFCLHGGLSPSLDTLDNIRSLDRIQEVPHEGPMCDLLWSDPDDRCGWGISPRGAGYTFGQDIAAQFNHNNGLSLISRAHQLVMEGFNWCQDKNVVTVFSAPNYCYRCGNMAAILEIGENMEQNFLQFDPAPRQVEPDTTRKTPDYFL
glycan array binding signal (z-score) [20]: 2.08
glycan array binding signal (z-score) [21]: -0.404
glycan array binding signal (z-score) [22]: 0.21
glycan array binding signal (z-score) [23]: -0.662
glycan array binding signal (z-score) [24]: 0.633
glycan array binding signal (z-score) [25]: -0.461
glycan array binding signal (z-score) [26]: -0.298
glycan array binding signal (z-score) [27]: -0.181
glycan array binding signal (z-score) [28]: -0.032
glycan array binding signal (z-score) [29]: 4.36
glycan array binding signal (z-score) (Gal3S4S(b1-4)GlcNAc): 6.14
glycan array binding signal (z-score) (Gal3S6S(b1-4)GlcNAc6S): 4.5
glycan array binding signal (z-score) (Gal4S6S(b1-4)GlcNAc): 4.54
glycan array binding signal (z-score) (Gal6S(b1-4)Glc6S): 4.11
glycan array binding signal (z-score) (Gal6S(b1-4)GlcNAc): -0.117
glycan array binding signal (z-score) (Gal6S(b1-4)GlcNAc6S): 2.28
glycan array binding signal (z-score) (GalNAc(b1-3)GalNAc): -0.683
glycan array binding signal (z-score) [30]: 5.17
glycan array binding signal (z-score) [31]: -0.835
glycan array binding signal (z-score) (GlcNAc(b1-3)Gal(b1-4)Glc): -0.721
glycan array binding signal (z-score) [32]: -0.771
glycan array binding signal (z-score) [33]: 0.061
glycan array binding signal (z-score) [13]: 4.64
glycan array binding signal (z-score) [34]: -0.213
glycan array binding signal (z-score) [35]: -0.266
glycan array binding signal (z-score) [36]: -0.465
